In the library only some 11% were active in any assay of this set; here they are far more common.
Tau fluor cs: counter-screen for tau fibril formation inhibitors. tau K18 P301L Alexa594 fluorescence, heparin fibrillization. Potency, µM (titrated, usually from 57.7 µM), without a hit: at the top dose activity change, negative = decrease. actives 0.93% (n = 280,000). AID 1463; further: potency means the concentration at half of the fitted maximal effect; nearly all actives have a fitted effect of over 55% in size
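Human tau K18 P301L (15 uM unlabeled, 0.24 uM Alexa 594-labeled) in 100 mM sodium acetate pH 7 with 20 uM heparin, 6 hr at 37 C. ThT 30 uM added, 1 hr ambient; Alexa 594 FP and total fluorescence read at 555/632 nm.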
Coupling enz: coupling enzyme interference in Giardia aldolase counter-screen; coupling enzyme system counterscreen, AmpLite Red fluorescence; activity change, negative = inhibition, % at 58.2 µM, hits read low; actives 0.67% (n = 290,000); in the data active means activity change below about -30%
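First, compound is pin-transferred into glyceraldehyde-3-phosphate coupling-enzyme reagent at 57.5 uM final and held 10 min at RT. Next, substrate, coupling system and AmpLite Red are added. After 20 min RT, fluorescence (525/598 nm) is read.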
Tau ThT inhib: inhibitors of human tau fibril formation, thioflavin T binding | actives 2.1% (n = 270,000) | P10636 | AID 1460 | Potency, µM (series often up to 57.4 µM), without a hit: at the top dose activity, negative = inhibition, usual class: inhibitors | recombinant tau K18 P301L (four-repeat tau fragment), heparin-induced fibrillization, ThT fluorescence; further: potency means the concentration at half of the fitted maximal effect; nearly all actives have a fitted effect of over 55% in size
Target sequence (P10636 561-689 P618L limits assumed): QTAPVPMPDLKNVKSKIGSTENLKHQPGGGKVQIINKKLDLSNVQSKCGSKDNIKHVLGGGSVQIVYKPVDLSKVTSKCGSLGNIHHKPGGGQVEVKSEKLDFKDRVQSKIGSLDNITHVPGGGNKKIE
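Tau K18 P301L fragment (15 uM unlabeled plus 0.24 uM Alexa 594-labeled) in 100 mM sodium acetate pH 7 with compound, fibrillization induced by 20 uM heparin for 6 hr at 37 C. Thioflavin T (30 uM) added, fluorescence read after 1 hr (ex 450, em 510 nm).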
G9a inh: blocks human histone lysine methyltransferase G9a. Q96KQ7. G9a H3K9 monomethylation, AlphaScreen, 2 h. Potency, µM (doses to about 102 µM), without a hit: top-dose activity, negative = inhibition, most hits filed as inhibitors. actives 8.8% (n = 350,000). AID 504332; further: potency means the concentration at half of the fitted maximal effect; nearly all actives have a fitted effect of over 75% in size
Target sequence (Q96KQ7 913-1193 limits assumed): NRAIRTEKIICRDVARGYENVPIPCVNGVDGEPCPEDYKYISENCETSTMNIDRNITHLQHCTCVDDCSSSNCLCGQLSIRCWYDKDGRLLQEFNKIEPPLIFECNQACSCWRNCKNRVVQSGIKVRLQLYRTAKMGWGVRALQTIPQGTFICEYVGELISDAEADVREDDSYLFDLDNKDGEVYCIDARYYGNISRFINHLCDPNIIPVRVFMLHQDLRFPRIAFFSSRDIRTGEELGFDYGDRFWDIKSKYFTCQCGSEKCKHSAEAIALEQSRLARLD
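G9a (20 nM) was preincubated 15 min with compound, then reacted 2 h at room temperature with 500 nM biotin-H3K9 peptide and 20 µM SAM. Monomethyl-H3K9 detected by AlphaScreen using anti-H3K9me1 antibody.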
Sfp PPTase inh: Sfp phosphopantetheinyl transferase inhibition; Q9F4F7; Biochemical Sfp PPTase activity, qHTS; Potency, µM, without a hit: largest response in the series, negative = inhibition, actives largely listed as inhibitors; actives 3.5% (n = 310,000);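 further: the enzyme is Sfp with the accession as filed and its product quenches rhodamine fluorescence; potency means the concentration at half of the fitted maximal effect; 0% = enzyme reaction without inhibitor and -100% = no enzyme wells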
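Compounds were incubated with enzyme (final 15 nM) for 15 min at room temperature before substrate addition started the reaction. Fluorescence at 525 nm excitation, 598 nm emission was recorded immediately and after 30 minutes.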
Tau fibril FP: blocks human tau fibril formation measured by polarization; K18 P301L tau heparin fibrillization, Alexa594 FP, 6 h; Potency, µM (doses to about 57.7 µM), for inactives: at the top dose activity, negative = inhibition, most hits filed as inhibitors; actives 0.39% (n = 280,000); AID 1468; further: potency means the concentration at half of the fitted maximal effect; nearly all actives have a fitted effect of over 55% in size
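FP of Alexa 594-tau after heparin (20 uM) induction. Substrate: human K18 P301L, 15 uM unlabeled, 0.24 uM labeled. Buffer 100 mM sodium acetate pH 7. 6 hr, 37 C.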
Numbers without * were called inactive; u = inconclusive; x = no result shown; [ ] = remark or other dose. Unless noted, the call rests on the fitted dose curve; in most records, active means well fitted curve in the direction sought with a large enough effect; inconclusive means small, poorly fitted or top-dose-only effect, or another doubt; inactive means no such curve, though single readings can be large; an effect the other way counts as inactive or inconclusive. Unless noted, on the % scale 0 is the no-effect control and ±100 the full control effect.

SMILES	Tau fluor cs	Coupling enz	Tau ThT inhib	G9a inh	Sfp PPTase inh	Tau fibril FP
O=C(CSCc1ccccn1)Nc1ccccc1	-1%	2	-10%	-31%[59 µM]	11%	3%
CN(C)c1ccc(-c2n[nH]c(=S)n2-c2ccccc2)cc1	-7%	7	-7%	1.8µM*	-1%	9%
COc1cc(CN2CCN(C(=O)c3ccccc3F)CC2)cc(OC)c1OC	x	0	x	22µM*	-22%	x
O=C(O)c1ccc(N2Cc3ccccc3C2)cc1O	-5%	3	2%	8.9µM*	-15%	-8%
Cc1ccccc1C(=O)NCC(c1ccco1)N1CCc2ccccc2C1 (centres undefined)	x	x	x	-7%[2.33 µM]	x	x
CC1(C)CC(CC(=O)Nc2ccccn2)C(=O)O1 (centres undefined)	3%	0	0%	-3%[59 µM]	2%	3%
Cc1ccc(/C=C/C(=O)N2CCN(c3ncccn3)CC2)o1	-3%	-6	u	4µM*	-105%	u
O=C(COC(=O)c1cc(-c2ccco2)nc2ccccc12)NCc1ccccc1	u	2	u	45µM*	40µM*	-12%
COc1ccccc1NS(=O)(=O)c1cc(NC(=O)c2ccncc2)ccc1N1CCOCC1	2%	3	5%	u	79µM*	3%
Clc1ccc(C2=NNC(=NCc3ccccc3)SC2)cc1	-2%	1	0%	-45%	u	-3%
COc1ccc(CC(=S)N2CCOCC2)cc1	-6%	1	u	u	16µM*	-11%
N#Cc1sc(=O)[nH]c1Cl	x	10	x	x	50µM*	x
O=C(CS(=O)(=O)Cc1ccccc1)Nc1nnc(C2CCCCC2)s1	-2%	5	-8%	56µM*	-7%	-3%
CCOC(=O)C1CCN(C(=O)CC(C)S(=O)(=O)c2ccc3c(c2)NC(=O)CO3)CC1 (centres undefined)	x	x	x	71µM*	9%	x
CC(=O)NCCN=C(C)c1sc2ccccc2c1O	-14%	1	u	18µM*	-14%	8%
COc1ccc(-c2nnc(SCc3cc(=O)c4cc(C)cc(C)c4[nH]3)n2C)cc1	0%	x	-17%	0%[59 µM]	x	2%
Cc1cc(C)c2c(n1)SCC(=O)N2CC(=O)Nc1cccc(C)c1C	0%	x	0%	-2%[59 µM]	x	-9%
CCN(CC)S(=O)(=O)c1cc(OC)ccc1N=Nc1ccc(O)c2ncccc12	x	-1	x	8.9µM*	2%	x
COc1ccccc1-c1nnc2n1N=C(C)CS2	6%	3	8%	20µM*	7%	3%
CC1(CCc2ccccc2)NC(=O)N(CC(=O)N2CC(=O)Nc3ccccc32)C1=O (centres undefined)	6%	-4	3%	x	u	-1%
COc1ccccc1N1CCN(c2ncnc3nc[nH]c23)CC1	-6%	3	-13%	1%	-10%	3%
O=C1c2cccnc2C(O)N1Cc1ccco1 (centres undefined)	-11%	0	-11%	6%[59 µM]	4%	-3%
COc1cccc2c1nc(C)c1cc(C)oc12	-7%	5	-11%	9%[59 µM]	-5%	-1%
O=C(O)c1cc(N/N=C/c2ccc3c(c2)OCO3)ccc1Cl	-14%	2	u	50µM*	-5%	6%
O=c1c2ccccc2sn1-c1ccccc1	-30%	5	11µM*	u	0.5µM*	u
SMILES	Tau fluor cs	Coupling enz	Tau ThT inhib	G9a inh	Sfp PPTase inh	Tau fibril FP
CSc1nsc(SCC(=O)Nc2ccccc2F)n1	x	0	x	12%	5%	x
CCOc1cc(/C=C2/N=C(C)C(C(=O)OC)=C2O)ccc1O	-21%	0	u	45µM*	-4%	-2%
CNC(=O)CSc1nc(-c2ccccc2)c(-c2ccccc2)[nH]1	-18%	3	-8%	-50%	19%	9%
COCCn1c(=O)c(-c2cccs2)nc2cnc(OC)nc21	x	2	x	19%[0.501 µM]	21%	x
Cc1ccc(CN(C(=O)COc2ccc(C)c(C)c2)C2CCS(=O)(=O)C2)o1 (centres undefined)	-11%	-1	-3%	-9%	4%	0%
Cc1ccc(-n2ncc(C(=O)NCc3ccco3)c2C2CCN(C(=O)OC(C)(C)C)CC2)cc1C	-13%	x	u	u	x	-2%
COc1ccccc1C(=O)NNC(=O)C(=O)NC1CCCCC1	x	3	x	22%	7%	x
O=c1[nH]cnc2cc(Cl)ccc12	-10%	2	-10%	50µM*	11%	-5%
O=C(Cc1ccc(Cl)cc1)NCc1ccccc1Cl	-8%	1	-4%	-2%	-4%	-5%
COc1ccc(C)cc1NC(=O)C1CCN(S(=O)(=O)c2ccc3c(c2)CCCN3C(C)=O)CC1	-10%	x	-1%	0%[59 µM]	x	6%
CN(CC(=O)Nc1ncn[nH]1)S(=O)(=O)c1ccc(Cl)cc1	x	1	x	89µM*	11%	x

Assay outcomes (PubChem)
